p53 reactivator: re-activators of mutant p53 | 320,000 tested, 0.063% active | H1299 p53-A138V BP100-luciferase reporter, luminescence, 24 h | Potency, µM (doses to about 92.2 µM), actives largely listed as activators; note: nearly all actives have a fitted effect of over 45% in size
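H1299 (p53-null), stable ts p53-A138V + BP100-Luc; 1000 cells/well, Opti-MEM/10% FBS; cpd 4 pt, 1:5; 24 h, 37 deg C, 5% CO2; detection reagent 10 min RT; luminescence.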
VP16 counter: inhibits Gal4-VP16 luciferase reporter, ROR gamma counter-screen | Drosophila S2 Gal4-VP16 UAS-luciferase, luminescence, 20 h | Potency, µM (top dose mostly 53.6 µM), actives largely listed as inhibitors | 310,000 tested, 3.5% active | AID 2546;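 note: Gal4-VP16 expression switched on by copper sulfate through the metallothionein promoter; nearly all actives have a fitted effect of over 50% in size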
CtBP-E1A inh: inhibitors of CtBP/E1A interaction; AID 651724; 340,000 tested, 0.49% active; activity change, % (test concentration not listed); AlphaScreen GST-E1A/His-CtBP binding, 1536-well; hits give low values; in the data active = activity change below about -65%; inconclusive = mostly about -30% to -63%
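In 5 uL wells, 23 nL compound meets equimolar GST-E1A and His-CtBP (5X stock 125 nM each) for 2 h, 37 °C. Beads (5X, 50 ug/mL) then 1 h, 37 °C, dark.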
RORgamma inh: blocks mouse ROR gamma transcriptional activity; P51450; Drosophila S2 Gal4-RORgamma UAS-luciferase reporter, 20 h; 310,000 tested, 5.4% active; Potency, µM (doses to about 53.6 µM), usual class: inhibitors; AID 2551; note: nearly all actives have a fitted effect of over 60% in size
Target sequence (P51450 whole entry, looked up, the tested form may be a part): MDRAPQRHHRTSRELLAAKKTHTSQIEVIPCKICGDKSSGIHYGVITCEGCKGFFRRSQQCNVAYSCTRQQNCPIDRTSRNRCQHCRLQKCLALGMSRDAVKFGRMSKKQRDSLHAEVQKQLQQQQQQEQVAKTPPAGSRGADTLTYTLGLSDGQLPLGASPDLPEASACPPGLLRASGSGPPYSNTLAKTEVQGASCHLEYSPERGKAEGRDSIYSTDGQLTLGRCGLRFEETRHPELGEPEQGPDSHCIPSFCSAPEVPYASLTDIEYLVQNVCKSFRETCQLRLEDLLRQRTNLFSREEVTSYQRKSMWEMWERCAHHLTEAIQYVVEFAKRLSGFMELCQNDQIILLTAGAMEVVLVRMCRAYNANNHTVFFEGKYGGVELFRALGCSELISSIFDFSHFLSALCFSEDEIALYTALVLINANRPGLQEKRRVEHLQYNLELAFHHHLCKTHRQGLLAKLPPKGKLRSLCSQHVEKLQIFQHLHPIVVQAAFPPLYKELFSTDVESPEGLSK
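Drosophila Schneider cells stably carrying a metallothionein-driven Gal4 DBD–ROR gamma fusion and a UAS-Photinus luciferase reporter were exposed to compound for 1 hr, then induced with copper sulfate (700 uM final) for 20 hr at ambient temperature before luminescence reading.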
Six1-Eya2 inh: Six1/Eya2 interaction inhibition. Q15475+O00167. AlphaScreen GST-Six1/His-Eya2 binding, biochemical; hits give low values. activity change, % (test concentration not listed). 360,000 tested, 0.56% active. AID 651725; in the data active = activity change below about -65%; inconclusive = mostly about -30% to -63%
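Homogeneous AlphaScreen proximity assay pairing GST-Six1 with His-tagged Eya2 (added as 5X mix: 250 nM and 500 nM) in 50 mM Tris pH 8.0, 300 mM NaCl, 1 mM TCEP. Glutathione donor and nickel acceptor beads; 1 h, 37 °C, dark.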
A number is an active result; - = inactive; ? = inconclusive; . = no result shown; [ ] = another dose, or the depositor's remark. Sampled rows, rich in hits. Any-hit rate of the full collection: about 5.4%. Unless noted, calls come from the whole dose curve; as a rule, active = well fitted curve in the direction sought with a large enough effect; inconclusive = small, poorly fitted or top-dose-only effect, or another doubt; inactive = no such curve, though single readings can be large; an effect the other way counts as inactive or inconclusive.

SMILES	p53 reactivator	VP16 counter	CtBP-E1A inh	RORgamma inh	Six1-Eya2 inh
CC(C)OCCCn1c(=O)c2ccccc2n2c(CCC(=O)NC3CCN(Cc4ccccc4)CC3)nnc12	-	-	-	-	-
COc1ccc(C(=O)NC(=S)N2CCCc3ccccc32)cc1OC	-	-	-	-	-
CC(C)(C)c1ccc(/C=N/n2cnnc2)cc1	-	-	-	-	-
O=c1[nH]c(COc2ccccc2)nc2ccccc12	?	-	.	-	-
Cc1nnc(NC(=O)CS(=O)(=O)Cc2ccccc2)s1	-	-	-	-	-
CCCC(C)c1nnc(NC(=O)c2cc(C(=O)OC)cc([N+](=O)[O-])c2)s1 (stereo unspecified)	-	16µM	-	10µM	-
Cc1cc(/C=N\NC(=O)CC(=O)NC2CCCCC2)c(C)n1-c1ccc(Cl)c(Cl)c1	-	-	-	-	-
O=C(CSc1nnc(-c2ccccc2)n1-c1ccc(Cl)cc1)NNC(=S)Nc1ccccc1	-	?	-	?	-
Cc1ccc(CCC(=O)Nc2ccccc2C(=O)O)o1	?	-	.	-	-
CCn1c(SCC(=O)NNC(=S)Nc2ccccc2)nnc1-c1ccc(Cl)cc1	-	1.26µM	-	3.98µM	-
Cc1ccc(N=Cc2cccc(O)c2O)c(C)c1	-	?	.	10µM	.
CON/C=N/C(=S)Nc1ncc(C(F)(F)F)cc1Cl	-	?	-	0.56µM	-
COc1cc(/C=C2/C(=N)N3C=CSC3=NC2=O)ccc1OCCCOc1cc(C)ccc1C	-	11µM	-	10µM	-
CCN1CCN(C(=O)c2c(-c3c(Cl)cccc3Cl)noc2C)CC1	-	-	-	-	-
CCCc1cc(=O)[nH]c(SCC(=O)Nc2cc(S(=O)(=O)N3CCCCC3)ccc2C)n1	-	.	-	.	-
O=C(Cn1sc2ccccc2c1=O)Nc1ccccc1	.	.	-	.	-
Cc1cc(C)c(S(N)(=O)=O)c(C)c1-n1cnnn1	-	-	-	8.9µM	-
O=C(N/N=C/c1ccco1)C(O)C(O)C(=O)N/N=C/c1ccco1 (stereo unspecified)	-	-	-	-	-
CCOC(=O)C1=NN(C(=O)COc2ccccc2)C(O)(c2ccc(Cl)cc2)C1 (stereo unspecified)	-	11.2µM	-	3.55µM	-
O=C(CNC(=O)c1cccnc1)N/N=C/c1ccc(O)cc1O	-	-	-86	-	-72
C=CCNC(=S)Nc1cc(Cl)ccc1OC	-	?	-	13µM	-
[2H]c1c([2H])c([2H])c(-c2nc(N3CCCCCC3)sc2C(=O)c2ccccc2)c([2H])c1[2H]	-	-	-	-	-
CC(=O)c1c(NC(=O)c2ccccc2)[nH]c(-c2ccccc2)nc1=S	-	8.9µM	-	3.2µM	-
COc1ccc(NC(=O)Cn2c3ccc(OC)cc3c3nc4n(c(=O)c32)CCS4)cc1	-	-	.	-	-
CC(C)(C)c1ccc(/C=N/N2C(=O)CSC2=S)cc1	-	?	?	10µM	-
SMILES	p53 reactivator	VP16 counter	CtBP-E1A inh	RORgamma inh	Six1-Eya2 inh
COc1ccccc1NC(=S)NCc1ccccc1Cl	-	7.08µM	-	8.91µM	-
Nc1c(Cl)ncnc1N/N=C/c1cccc(O)c1	-	-	.	-	-
Cc1cccc(C)c1NC(=S)NC(C)CCc1ccccc1 (stereo unspecified)	-	4.47µM	-	2.24µM	-
COc1ccc2ccccc2c1C1CC(=O)N2CN(Cc3ccco3)CSC2=C1C#N (stereo unspecified)	-	?	-	10µM	-
COc1ccc(N2CCC(CNC(=O)Nc3ccc(OC)cc3OC)C2)cc1 (stereo unspecified)	-	-	-	-	?
Cc1csc(NC(=O)c2cc(C)nc3ccccc23)n1	-	-	-	11µM	-
O=C(c1ccc2c(=O)n(Cc3ccc4c(c3)OCO4)c(=S)[nH]c2c1)N1CCCCC1	-	-	-	?	-
O=C(NC(Nc1nc2ccc([N+](=O)[O-])cc2s1)(C(F)(F)F)C(F)(F)F)c1ccccc1Cl	-	0.891µM	-	6.31µM	-
CC1=CC(C)(C)n2c(O)c(N=NC(N)=S)c3cc(C)cc1c32	-	1.8µM	-	0.79µM	-
Cc1cccn2c(CNCC3(c4ccccc4)CCCC3)c(C(=O)N3CCOCC3)nc12	-	-	-	-	-
CCN(c1cccc(C)c1)S(=O)(=O)c1cc(CN2C(=O)c3cccnc3C2=O)ccc1OC	-	-	-	-	-
CC(=O)Nc1ccc(O)c(-c2nc3ccccc3s2)c1	-	-	.	-	-
O=C(NNC(=O)c1ccccc1OCc1ccc(F)cc1)c1ccccc1O	?	10µM	-	4.5µM	-
COc1ccc(-c2noc(COC(=O)c3ccco3)n2)cc1OC	-	.	.	.	-
CCN(CC)C(=O)c1sc(NC(=O)Cc2ccc(OC)cc2)c(C#N)c1C	-	-	-	-	-
C=CCN(CC=C)C(=S)NC(=O)c1ccc(OC)c(Br)c1	-	0.71µM	-	0.28µM	-
C/C(CC(=O)NC1CCCCC1)=N\NC(=O)c1ccccc1C	-	-	-	-	-
CCCNC(=O)c1ccc2c(=O)c(O)c(-c3ccsc3)[nH]c2c1	?	-	-76	-	?
CCc1nc2ccc(C(=O)Nc3ccc(NC(C)=O)cc3)cn2c1N(CCC(C)C)CCN(C)C	.	.	-	.	-
O=C(NC(=S)NCc1ccccc1)C1CC1	-	?	-	6.3µM	-
O=C(O)COc1cccc(-c2ocnc2-c2nc(-c3ccccc3)c(-c3ccccc3)o2)c1	.	-	.	-	.
O=C(/C=C/c1ccccc1)c1ccc2c(c1)OCO2	?	-	.	-	-
Cc1ccc(S(=O)(=O)NCC23C=CC(O2)C2C(=O)N(c4ccccc4)C(=O)C23)cc1 (stereo unspecified)	-	?	-	8.9µM	-
COC(=O)c1ccc(NC(=O)CO/N=C2\CCCc3nonc32)cc1	-	-	-	-	-
CC(C)(CO)NC(=S)NCc1ccco1	-	-	-	-	-
SMILES	p53 reactivator	VP16 counter	CtBP-E1A inh	RORgamma inh	Six1-Eya2 inh
O=C1c2cccc3cccc(c23)C(=O)N1CC1CCN(CC(O)COc2ccc3ccccc3c2)CC1 (stereo unspecified)	-	-	-	-	-
CC1(C)C(=O)Nc2ccccc2N1C(=O)COc1ccc(C#N)cc1	-	.	-	.	-
O=[N+]([O-])c1cc2cccnc2c2ncccc12	-	-	.	-	?
Cc1ccc(/C(=N/Nc2nc3ccccc3s2)C2=C(O)c3ccccc3C2=O)cc1	-	?	-	4.47µM	-
Cc1cccc(/C=N/n2c(-c3cc(-c4ccccc4)n[nH]3)n[nH]c2=S)c1	-	?	-	7.9µM	-
O=[N+]([O-])c1ccc(NN=Cc2ccccc2O)nc1	.	.	-79	.	-78
COC(=O)c1nc(NC(=S)NC(=O)c2cccs2)sc1C	-	4.47µM	-	3.98µM	-
O=C(Nc1cccc(F)c1)N1CC2(CCN(C(=O)c3ccncc3)CC2)C1	.	-	.	-	.
COc1cccc(Nc2ncc3ncc(=O)n(CCc4ccccc4)c3n2)c1	.	-	.	-	.
Cc1ccc(OC2C(O)COC2/C=C/C#Cc2ccc(C(C)(C)C)cc2)cc1 (stereo unspecified)	.	-[10 µM]	.	-[10 µM]	.
CNC(=S)N/N=C(\C)c1ccc(Cl)c(Cl)c1	-	7.1µM	-	2.8µM	-
C=CCNC(=S)NNc1nc(N2CCCC2)nc(N2CCCC2)n1	.	17.8µM	.	2.24µM	-
C(=N\NC1=Nc2cccc3cccc1c23)/c1ccccn1	-	.	.	0.0398µM	?
Cc1cccc(C)c1Nc1nc2ccccc2o1	-	?	-	15.8µM	-
O=C(/C=C/c1ccco1)Oc1cc(Br)cc(/C=N/NC(=O)c2ccccc2O)c1	?	2.8µM	-92	3.2µM	-88
CN(C)C(=S)NC(=O)c1cccc(Cl)c1	-	2µM	-	0.56µM	-
